PHOSPHO1 inh – PubChem AID 1565; inhibition, % at 13.3 µM; recombinant PHOSPHO1, absorbance phosphatase assay; 290,000 tested, 1.1% active; in the data active = inhibition above about 60%
Cl transport mod – KCC2 cotransporter modulators, thallium flux, primary screen, cell-based, HEK293 KCC2, FluoZin-2 fluorescence, MLSMR; KCC2 cells, thallium flux FluoZin-2 fluorescence; B-score of Tl+ flux slope (higher = more flux/activation; lower = inhibition) at 10 µM; AID 1456, 2008; Solute carrier family 12 member 5 (Homo sapiens), Q9H2X9; 190,000 tested, 2.2% active;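 active = thallium flux slope and its plate-corrected score both differing from the plate sample mean at a set confidence after two filtering rounds, in either direction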;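 note: slope of fluorescence scaled to starting intensity during 10 to 20 s after thallium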
Target sequence (Q9H2X9 whole entry, looked up): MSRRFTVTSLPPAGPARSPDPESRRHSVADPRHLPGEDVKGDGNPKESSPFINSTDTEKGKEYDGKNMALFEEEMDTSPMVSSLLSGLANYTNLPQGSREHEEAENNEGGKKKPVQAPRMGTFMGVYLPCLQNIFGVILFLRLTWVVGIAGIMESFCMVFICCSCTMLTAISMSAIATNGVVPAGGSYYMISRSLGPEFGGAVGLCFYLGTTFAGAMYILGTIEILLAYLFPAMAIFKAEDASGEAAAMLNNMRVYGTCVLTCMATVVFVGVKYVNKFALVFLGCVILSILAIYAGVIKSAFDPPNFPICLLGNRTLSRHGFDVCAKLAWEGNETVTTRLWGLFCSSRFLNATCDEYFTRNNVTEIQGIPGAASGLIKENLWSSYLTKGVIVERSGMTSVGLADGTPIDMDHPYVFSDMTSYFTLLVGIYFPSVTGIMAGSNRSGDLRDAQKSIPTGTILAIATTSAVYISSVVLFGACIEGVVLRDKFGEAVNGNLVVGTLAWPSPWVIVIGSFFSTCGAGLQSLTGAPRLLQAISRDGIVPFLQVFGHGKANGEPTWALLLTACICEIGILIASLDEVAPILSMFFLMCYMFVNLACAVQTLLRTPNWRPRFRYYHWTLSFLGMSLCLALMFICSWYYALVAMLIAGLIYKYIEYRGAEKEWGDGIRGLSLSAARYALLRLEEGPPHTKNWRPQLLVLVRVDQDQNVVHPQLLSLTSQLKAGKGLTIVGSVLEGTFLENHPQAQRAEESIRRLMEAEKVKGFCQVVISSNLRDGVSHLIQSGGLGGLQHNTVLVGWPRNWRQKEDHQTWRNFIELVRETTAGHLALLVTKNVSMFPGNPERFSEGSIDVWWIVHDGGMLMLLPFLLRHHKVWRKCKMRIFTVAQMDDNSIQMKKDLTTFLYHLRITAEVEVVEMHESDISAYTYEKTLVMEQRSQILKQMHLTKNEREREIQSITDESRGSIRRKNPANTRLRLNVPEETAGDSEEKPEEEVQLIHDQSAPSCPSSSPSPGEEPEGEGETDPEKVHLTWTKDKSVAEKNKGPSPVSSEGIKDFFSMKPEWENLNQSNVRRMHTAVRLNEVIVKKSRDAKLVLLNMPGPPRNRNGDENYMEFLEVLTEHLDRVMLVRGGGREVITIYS
Calb FLC – C. albicans growth inhibition with fluconazole, primary screen, CaCi-2 strain, Alamar Blue fluorescence. growth inhibition, % (test concentration not listed). C. albicans CaCi-2 (fluconazole-resistant clinical isolate) + fluconazole, 48 h. 300,000 tested, 0.57% active;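 active = growth inhibition above about 58% in most replicates, limit read from the data, passing the limit was not always enough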;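 note: all wells also contain fluconazole at 8 µg/ml as a sub-toxic cotreatment; 0% = median of DMSO wells and 100% = median of geldanamycin control wells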
Efflux pump inh – inhibitors of Candida efflux pumps in yeast, primary screen, S. cerevisiae, Nile Red, multiplex. S. cerevisiae Candida pump triplex. inhibition, % at 10 µM. 330,000 tested, 0.44% active;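 active = plate passing quality check with inhibition over a set limit, or well fluorescence over plate mean plus 4 SD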;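 note: Nile Red retained in pooled yeast measured as flow cytometry median fluorescence; 0% = buffer negative control and 100% = Enniatin B positive control; higher means more Nile Red kept so more efflux inhibition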
Cardio protect – cardioprotection against H2O2-induced cell death, primary screen, uHTS, H9c2 cells, ATPLite luminescence | H9c2 cardiomyocytes, H2O2 injury protection, 2 h | protection from H2O2 cell death, % at 20 µM | 360,000 tested, 0.63% active;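 active = compounds giving at least 50% protection of heart cells from peroxide-induced death in the single-dose screen, raw or plate-pattern-corrected value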;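 note: 0% = DMSO wells with peroxide and 100% = DMSO wells without peroxide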
* hit, by the source's call. This is a sample that favours compounds with a hit; in the whole collection about 3.3% have one here.

Results for COC(=O)C1=NN(C(=O)c2ccccc2)C(C)(O)C1 (configuration not stated) ?
PHOSPHO1 inh: 13.9; Calb FLC: 9.1; Efflux pump inh: 0.0; Cardio protect: 1.9

Results for Cn1c(=O)cc(OCC(=O)NCCCN2CCN(c3cccc(Cl)c3)CC2)c2ccccc21 ?
PHOSPHO1 inh: -17.3; Cl transport mod: -0.703; Calb FLC: -13.7; Efflux pump inh: 0.0; Cardio protect: 64.4*

What do the screens show for `CCC(C)N1C(=O)/C(=C/c2c(NCCCOC(C)C)nc3c(C)cccn3c2=O)SC1=S` (configuration not stated)?
PHOSPHO1 inh: 42.0; Cl transport mod: -0.121; Efflux pump inh: 0.8*; Cardio protect: -7.4

How did Cc1n[nH]c(=S)n(/N=C/c2cccc([N+](=O)[O-])c2)c1=O do in these assays?
PHOSPHO1 inh: 12.3; Calb FLC: -0.9; Efflux pump inh: -0.3; Cardio protect: 5.3

What do the screens show for `O=C(N/N=C\c1c(O)ccc2ccccc12)c1ccc(O)cc1`?
PHOSPHO1 inh: 23.5; Calb FLC: -1.2; Efflux pump inh: 0.1; Cardio protect: 47.5

How did Cc1cc(Nc2ccccc2C(=O)O)nc2nc3ccccc3c(=O)n12 do in these assays?
PHOSPHO1 inh: 35.2; Calb FLC: 0.1; Efflux pump inh: 0.1; Cardio protect: 81.0*

Results for Cc1ccc(SC(C)C(=O)Nc2cccnc2)cc1 (configuration not stated) ?
PHOSPHO1 inh: 60.1*; Cl transport mod: -0.396; Calb FLC: 6.5; Efflux pump inh: -0.1; Cardio protect: -4.4

What do the screens show for `OC(C#Cc1ccccn1)c1cccs1` (configuration not stated)?
PHOSPHO1 inh: 60.5*; Cl transport mod: 0.372; Calb FLC: -11.6; Efflux pump inh: 0.1; Cardio protect: -29.5

Results for CCN1C(=O)/C(=C2/C=Cc3ccccc3N2C)OC1=S ?
PHOSPHO1 inh: 65.0*; Calb FLC: -1.3; Efflux pump inh: -0.1; Cardio protect: 2.3

How did Cc1ccc(NC(=O)c2cc(-c3cccs3)nc3ccccc23)nc1 do in these assays?
PHOSPHO1 inh: -1.6; Cl transport mod: 0.0294; Calb FLC: -0.4; Efflux pump inh: 0.2; Cardio protect: 64.1*

Results for Cc1[nH]n(-c2ccccc2)c(=O)c1N=Nc1nccs1 ?
PHOSPHO1 inh: 39.9; Cl transport mod: 25.3*; Calb FLC: -11.1; Efflux pump inh: -0.3; Cardio protect: 9.3

Results for COc1ccc(/C=N\NC(=S)SCN2C(=O)C3CCC(C)(C2=O)C3(C)C)cc1 (configuration not stated) ?
Cl transport mod: 14*; Calb FLC: -1.6; Efflux pump inh: 0.0; Cardio protect: 5.5

How did COc1ccc2occ(C(=O)c3coc4ccc(O)c(CN(C)C)c34)c2c1 do in these assays?
PHOSPHO1 inh: 6.7; Cl transport mod: -2.96; Calb FLC: -7.2; Efflux pump inh: 0.0; Cardio protect: 60.7*

How did CCOc1ccc(CNc2ccc(CNc3ncn[nH]3)cc2)cc1 do in these assays?
PHOSPHO1 inh: -23.2; Cl transport mod: 0.66; Calb FLC: 102.0*; Efflux pump inh: 0.1; Cardio protect: -5.6

How did O=C(NNC(=O)c1c(F)cccc1F)c1sccc1-n1cccc1 do in these assays?
PHOSPHO1 inh: 15.0; Cl transport mod: 1.14; Calb FLC: -9.7; Efflux pump inh: -0.2; Cardio protect: 2.5

How did Cc1oc(-c2ccc(F)cc2)cc1-c1nn2c(-c3ccoc3C)nnc2s1 do in these assays?
PHOSPHO1 inh: 97.8*; Calb FLC: -3.0; Efflux pump inh: 0.1; Cardio protect: 49.2

What do the screens show for `COc1cccc(CC(CC(=O)O)C(=O)Nc2cc(C)ccc2C)c1` (configuration not stated)?
PHOSPHO1 inh: 23.9; Calb FLC: 0.0; Efflux pump inh: -0.2; Cardio protect: 4.8

Results for C=CCn1c(COc2ccc(Cl)cc2)nnc1SCC(=O)NCC(=O)OCC ?
PHOSPHO1 inh: 99.8*; Cl transport mod: -0.719; Calb FLC: 14.5; Efflux pump inh: -0.1; Cardio protect: 3.4

Results for O=C(COC(=O)c1cn(-c2ccccc2)nc1-c1cccs1)NC1CC1 ?
PHOSPHO1 inh: 64.8*; Cl transport mod: -0.145; Calb FLC: 5.4; Efflux pump inh: 0.0; Cardio protect: 29.6

How did Cc1c(N2C(=O)/C(=C/C3CC=CCC3)SC2=S)c(=O)n(-c2ccccc2)n1C (configuration not stated) do in these assays?
PHOSPHO1 inh: -14.8; Cl transport mod: 0.021; Calb FLC: -0.1; Efflux pump inh: 0.0; Cardio protect: 10.6

How did C(=C\c1ccccc1)/CNn1cnnc1 do in these assays?
PHOSPHO1 inh: -18.8; Cl transport mod: -0.59; Calb FLC: -16.8; Efflux pump inh: 0.3; Cardio protect: 3.5

What do the screens show for `Cc1ccc(-c2n[nH]c(=O)c3ccccc23)cc1S(=O)(=O)NCC1CCCO1` (configuration not stated)?
PHOSPHO1 inh: 46.2; Calb FLC: -0.1; Efflux pump inh: 0.3; Cardio protect: 71.3*

Results for CCOC(=O)/C(C#N)=C/c1cccc([N+](=O)[O-])c1 ?
PHOSPHO1 inh: 63.9*; Cl transport mod: 0.257; Calb FLC: 1.0; Efflux pump inh: -0.1; Cardio protect: 5.1

How did CCCS(=O)(=O)NC(=O)C1(C)CCCN(C(=O)c2nc3ccccc3s2)C1 (configuration not stated) do in these assays?
Cardio protect: -0.5

How did Cn1ccnc1SCC(=O)Nc1ccc(Br)cc1C(F)(F)F do in these assays?
PHOSPHO1 inh: 7.7; Calb FLC: -10.7; Efflux pump inh: -1.3; Cardio protect: -1.6

What do the screens show for `O=C(CSc1nccc(=O)[nH]1)NC1CCCC1`?
PHOSPHO1 inh: 35.7; Calb FLC: -3.1; Efflux pump inh: -0.2; Cardio protect: 1.4

Results for COc1ccc(CC(=O)Nc2cccc3ccccc23)cc1OC ?
PHOSPHO1 inh: 19.4; Calb FLC: -3.5; Efflux pump inh: 0.0; Cardio protect: -5.8

Results for O=C(NCCN1CCOCC1)c1cc2n(n1)C(C(F)(F)F)CC(c1ccc(F)cc1)N2 (configuration not stated) ?
PHOSPHO1 inh: 19.2; Calb FLC: 5.1; Efflux pump inh: 0.1; Cardio protect: 1.5

What do the screens show for `CC(=O)Nc1ccc(Nc2nc(-c3sc(C)nc3C)cs2)cc1`?
PHOSPHO1 inh: 35.7; Calb FLC: inconclusive; Efflux pump inh: -0.1; Cardio protect: 14.2

How did N=c1c2c(-c3ccccc3)c(-c3ccccc3)n(Cc3ccco3)c2ncn1Cc1ccccc1 do in these assays?
PHOSPHO1 inh: -9.4; Cl transport mod: -1.47; Calb FLC: 7.8; Efflux pump inh: 0.0; Cardio protect: -8.4

Results for CCC1Cc2[nH]c(=S)[nH]c(=O)c2C(c2ccc(Cl)cc2)O1 (configuration not stated) ?
Cardio protect: 6.7

How did Cc1nc2ccc(NC(=O)CCS(=O)(=O)c3ccccc3)cc2s1 do in these assays?
PHOSPHO1 inh: -10.5; Cl transport mod: 1.54; Calb FLC: 7.0; Efflux pump inh: 0.0; Cardio protect: -1.0

Results for O=C1NC(Cc2ccc(O)cc2)c2nc3ccc(F)cc3c(=O)n2-c2cc3ccccc3cc21 (configuration not stated) ?
Cardio protect: 95.2*

Screening results (PubChem)
